The whole screen tested about 410,000 compounds, of which about 1,200 (0.29%) were called active. A call without a number means that no potency is given here. Not shown: some 2% with an inconclusive outcome. The sample holds actives, similar compounds and a random draw of the others, so the mix is not that of the screen. Unmarked numbers belong to inactive results. Calls follow the shape of the dose curve; as a rule, active = well fitted activation curve with a large enough effect; inconclusive = small, poorly fitted or top-dose-only effect; inactive = flat fitted curve, though single readings scatter.
assay: qHTS of Nrf2 Activators; conditions: AREc32 ARE-luciferase reporter (MCF7-derived line), luminescence, 24 h; series mostly up to 46.1 µM; also: nearly all actives have a fitted effect of over 65% in size
Source text: Many diseases have some form of oxidative stress injury and ties to inflammation, causing a host of problems for the patient. The antioxidant response element (ARE) plays an important role in alleviating the harmful effects of oxidative stress. The antioxidant response element (ARE) is a transcriptional regulatory element involved in the activation of genes coding for a number of antioxidant proteins and detoxifying enzymes. These enzymes work in concert to protect tissues from oxidative insults and chemical toxicities in human hepatocytes and immune cells. The protective effects of ARE activation are primarily triggered through Nrf2 (NF-E2-related factor) binding to and activating AREs. It is known that Nrf2 controls the production of over 250 antioxidant and detoxification proteins (Hu et al., 2006), thereby protecting tissues by increasing cellular antioxidant content and suppressing inflammatory signaling pathways. The transcription factor Nrf2 is a central link between oxidative chemicals, such as phenolic antioxidants and electrophilic compounds, and the activation of ARE. Nrf2 levels are constitutively low as a consequence of its interaction with Keap1, which targets its degradation (Zipper and Mulcahy, 2002). Electrophiles react with key cysteine residues in Keap1, releasing Nrf2 and allowing its translocation to the nucleus. Once within the nucleus, Nrf2 complexes with coactivators such as p300, and binds to the AREs to induce gene transcription of cytoprotective enzymes, resulting in the prevention of toxicity. Activation of Nrf2 protects tissues by increasing cellular antioxidant content and suppressing inflammatory signaling pathways. Identifying novel and potent Nrf2 activators by using the AREc32 cell line to detect ARE activation by small molecules will lead to the identification and development of probes to study protective pathways in multiple tissues. These specific probes are essential to study the ARE pathway, and eventually to determine whether this pathway does activate genes that could protect against a host of diseases, including cardiovascular diseases, obesity, diabetes, Alzheimer's, and Parkinson's disease.
This project's aim is to identify novel and potent Nrf2 activators by using the AREc32 cell line to detect ARE activation by small molecules, which will lead to the identification and development of probes to study the ARE pathway.
NIH Chemical Genomics Center [NCGC]
NIH Molecular Libraries Probe Centers Network [MLPCN]
Assay Submitter (PI): Curtis Klaassen, University of Kansas Medical Center
5 uL of 1000 cells/well of AREc32_Fluc cells are seeded into 1536-well plate in OPTI-MEM medium with 5% FBS. The plates are incubated overnight at 37 deg C with 5% CO2. Then through pin tool transfer, 23 nL of compounds are added to each well before a 24 hr incubation at 37 deg C with 5% CO2. After the addition of 2.5 uL of Steady-Glo. the plates are kept at RT for 30 min, before they are read on the ViewLux.
Potency is read from the fitted curve at half-maximal effect.

Row | SMILES | Potency | activation
1 | CCOC(=O)c1c(C)[nH]c(C)c1S(=O)(=O)N1CCC(C(=O)Nc2ccc(C)c(Cl)c2)CC1 | inactive | 
2 | CNc1ccc(-c2nc(-c3ccccc3C)no2)cc1[N+](=O)[O-] | inactive | 
3 | COC(=O)c1cccc(Cn2nnc3sc4c(c3c2=O)CCC(C(C)(C)C)C4)c1 (stereo not drawn) | inactive | 
4 | Cc1c(CNC(C)c2ccccc2)c(C(=O)O)c(C)n1Cc1c(F)cccc1Cl (stereo not drawn) | inactive | 
5 | Cc1cc(C)c(-c2n[nH]c3c2C(c2ccccc2F)N(CCO)C3=O)c(O)c1 (stereo not drawn) | inactive | 
6 | CCn1cc(C(=O)N2CCN(c3cc(Cl)ccc3C)CC2)c(=O)c2cc(S(=O)(=O)N3CCCC3)ccc21 | inactive | 
7 | c1ccc(Cc2c(-c3ccco3)nc3c4ccccc4ccn23)cc1 | 6.31 µM (active) | 
8 | O=C(COc1ccccc1F)Nc1ccc(C(=O)OCc2cc(=O)n3nc(C4CC4)sc3n2)cc1 | inactive | 
9 | CN(C)CCCn1c(-c2ccc(Cl)cc2)csc1=Nc1ccccc1 | inactive | 
10 | N#CC(=C1SC=CS1)c1nc(-c2ccccc2)cs1 | 7.08 µM (active) | 
11 | Cc1cc(C)cc(NC(=O)COC(=O)c2cc(C)oc2C)c1 | inactive | 
12 | CCC1C/C(=C/c2cccs2)C(=O)/C(=C/c2cccs2)C1 (stereo not drawn) | 5.62 µM (active) | 
13 | Cc1ccc(NC2=C(Cl)C(=O)OC2OC(=O)c2ccccc2C)cc1 (stereo not drawn) |  | 0.434% [at 9.22 µM]
14 | O=C(Nc1ccc(Cl)cc1)c1ccsn1 | 11.2 µM (active) | 
15 | Cc1ccc(-c2csc(C(C#N)=C(O)CN3CCN(C(=O)c4ccco4)CC3)n2)cc1 | inactive | 
16 | Cc1cc2nc(-c3ccc(NC(=O)c4cc5ccccc5o4)cc3)oc2cc1C | inactive | 
17 | Cc1cc(C(=O)NCCc2ccc(Cl)cc2)c(C)o1 | inactive | 
18 | Cc1ccc(-n2c3nc(=O)[nH]c(=O)c-3cc3c(Cl)cccc32)cc1 | inactive | 
19 | O=S(=O)(c1ccc(C2CCCCC2)cc1)N1CCN(c2ccc(Cl)c(Cl)c2)CC1 | inactive | 
20 | CCOC(=O)c1ccc(NC(=O)c2csc3c2CCCCC3)cc1 | inactive | 
21 | O=C(Nc1cccc(Cl)c1)c1csnn1 | inactive | 
22 | Cc1cc(C)cc(NC(=O)c2cnc3sc(N4CCCC4)nn3c2=O)c1 | inactive | 
23 | COc1ccc(NC(=O)CCc2nnc3n(CC(C)C)c(=O)c4ccccc4n23)cc1OC | inactive | 
24 | CCC(CC)c1nnc(NC(=O)C2CCN(C(=O)c3ccco3)CC2)s1 | inactive | 
25 | CCNC(=O)c1cc2n(n1)CCCN(Cc1ccc(C)cc1)C2=O | inactive | 
26 | N#CC1=C(N)Oc2c(sc3ccccc23)C1c1ccco1 (stereo not drawn) | 3.16 µM (active) | 
27 | COC(=O)c1sccc1NC(=O)c1csc2c1CCCC2 | 11.2 µM (active) | 
28 | NC(=O)COC(=O)/C=C/c1ccc2ccccc2n1 | 15.8 µM (active) | 
